# Pf Dd2 inh: qHTS Primary assay for Inhibitors of Plasmodium falciparum Dd2 growth in vitro | Potency, µM (series often up to 28.9 µM), for the others: at the top dose activity, negative = inhibition, most hits filed as inhibitors | 120,000 tested, 4.3% active | P. falciparum Dd2 growth, SYBR Green, 72 h | AID 1347417, 2020; active means well fitted inhibition curve with a large enough effect;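 further: plate controls were DMSO vehicle for no effect and reference drug for full effect; nearly all actives have a fitted effect of over 65% in size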
#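 Readout: SYBR Green fluorescence, 485 nm excitation, 535 nm emission, after ~16 h lysis at 37C. Before that, Dd2-infected red cells (2.5% hematocrit) grew 72 h with compound, 29 uM top final concentration.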
# An asterisk follows results filed as active; i = inactive; [ ] = another dose, or the depositor's remark. This excerpt belongs to a sample that is enriched for hits. Potency means the concentration at half of the fitted maximal effect.
SMILES,Pf Dd2 inh
CS(=O)(=O)N1CCc2cc(S(=O)(=O)NCc3ccccc3Cl)ccc21,3.2µM*
CC(C)N1C(=O)C2(CCCC2)C1C(=O)NC1CCCC1 (configuration not stated),19%
CCOC(=O)c1ccc(N2C(=O)c3n[nH]c(-c4cccs4)c3C2c2ccc(CC)cc2)cc1 (configuration not stated),10µM*
Cn1c(=O)c2ccnn2c2ccc(C(=O)Nc3ccc(N4CCOCC4)cc3)cc21,i
CC(=O)N1CCC(n2nccc2NC(=O)Nc2ccccc2C)CC1,-5%
c1ccc(C2(c3nc(C4CCOC4)no3)CCCCC2)cc1 (configuration not stated),-20%
O=C(CCCc1c[nH]c2ccccc12)NC1CCc2n[nH]c(=O)n2CC1 (configuration not stated),1%
O=C(/C=C/c1ccccc1)Nc1nc2n(n1)C(c1ccc(F)cc1)C=C(c1ccccc1)N2 (configuration not stated),10µM*
CCN1CCCC2(Cc3ccccc3CN(C(=O)CCNC(C)=O)C2)C1 (configuration not stated),11%
COc1ccc(-c2noc([C@@H]3C[C@H](NC(=O)c4ccc(F)cc4)CN3C)n2)cc1,i
O=C(NCCN1CCCCC1)c1ccc(Cn2c(SCc3ccc(F)cc3)nc3cccnc32)cc1,7.1µM*
Cc1ccc(CCNC(=O)Cn2c(-c3cccs3)cc3ccccc32)cc1,13µM*
COc1ccc(-c2noc(-c3nnn(-c4ccc(C(C)C)cc4)c3C)n2)cc1OC,8.9µM*
COc1cccc(N2C(=O)NC(=NC3CCCCC3)C23CCN(Cc2cccn2C)CC3)c1,-20%
COCCN1C(=O)NC(c2ccccc2OC)C2=C1COC2=O (configuration not stated),-20%
CCN1C(=O)CCN(C(C)=O)CC12CCOCC2,11%
COc1cccc(CCC2CCCN(C(=O)C3CCCC3)C2)c1 (configuration not stated),i
CCC(Cn1nnc2ccccc2c1=O)NC(=O)Nc1ccc(C)cc1 (configuration not stated),17%
CC1CCCN(Cc2c(O)ccc3c(=O)c(-c4ccc(Cl)cc4)c(C(F)(F)F)oc23)C1 (configuration not stated),0.71µM*
O=c1n(-c2ccc(F)cc2F)nc2n1CCN(Cc1ccc(C(F)(F)F)cc1)C2,i
CCCC1=Nc2cc(C(=O)NCCc3ccc(OCC)cc3)ccc2Sc2ccccc21,-29%
Cc1cn2nc(C(=O)N3CCC(NC(=O)Cc4ccc(Cl)cc4)CC3)cc2c(=O)[nH]1,2.5µM*
Cc1ccc2nc(CO[C@H]3CN(Cc4cn(C)c5ccccc45)C[C@H]3F)[nH]c2c1,-14%[44.1 µM]
O=C(NCc1ccccc1F)N1C[C@@H](CN2CCCCC2)[C@@H](CO)C1,-2%
COc1ccc(S(=O)(=O)NC[C@H]2O[C@@H](CO)[C@@H](O)[C@H]2N2CCCC2)cc1,-17%[44.1 µM]
SMILES,Pf Dd2 inh
CCCCN1C(=O)c2ccccc2C(C(=O)NCc2ccncc2)C12CCCCC2 (configuration not stated),-28%
COc1ccc(C(=O)N2CCCCCCNC(=O)[C@@H]3CCCC[C@@H]32)c(OC)n1,-13%
COC1CN(C2CCN(C(=O)NC(C)(C)C)CC2)C12CCOCC2 (configuration not stated),-3%
Cc1cc(NC(=O)N(C)CC2CCOCC2)ccc1Br,-12%
CCCn1cnnc1CNC1CCC2(CCNCC2)CC1,-13%
O=C(NCCN1CCCC1)c1ccc(-c2ccc(N3CCSCC3)nc2)cc1,-25%
CN1C[C@H](O)C[C@H]1c1nnc2n1CCN(Cc1ccc(F)c(F)c1)C2,-2%
CCCCn1c(C(C)NC(=O)c2ccccc2)nc2ccccc21 (configuration not stated),i
COCCN1C(=O)c2ccccc2C(C(=O)Nc2nc3ccccc3[nH]2)C12CCCCC2 (configuration not stated),1.8µM*
CCN1c2ccccc2-n2cccc2C12CCN(C(=O)Nc1ccccc1C(F)(F)F)CC2,2.8µM*
COCC(=O)N1CC[C@H]2CC(=O)N(CCc3cccc(OC)c3OC)CC[C@H]2C1,-15%[44.1 µM]
O=C1Cc2c(-c3cccc4ccccc34)n[nH]c2CN1CCOc1ccccc1,i
Cc1ccc(-c2cc(C(=O)O)n(C)c2)cc1,32%
CN(C)c1cccc(NC(=O)C2=NO[C@@H]3CN(c4cccnc4)C[C@H]23)c1,-5%[44.1 µM]
O=C(Nc1ccccc1)N[C@H]1[C@H](O)[C@@H](N2CCC(Cc3ccccc3)CC2)[C@@H]2OC[C@H]1O2,-5%
